Laboratory results from PubChem BioAssay AID1224921 (Broad Institute, 2016).
Hit rate of the full screen: of about 1,400 compounds, about 350 (25%) were called active. Not shown: some 2% with an inconclusive outcome. No rule for the calls is given here. These entries were drawn from the full list. Results with a measured potency or affinity are listed apart.

assay: inhibitors of Clostridioides difficile proliferation – 4-point retest, confirmation (AID 1224921); conditions: Clostridioides difficile clinical isolate growth, OD600, 24 h, stronger effect = lower value; at 30 µM unless noted;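 also: plate controls were DMSO wells for no effect and levofloxacin 16 µg/mL wells for full effect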

Max activity, inactive:
CCS(=O)(=O)Nc1ccc2c(c1)C(=O)N(C)C[C@H](OC)[C@@H](C)CN(C(C)=O)[C@@H](C)CO2 -9.47% [at 1.95 µM], CO[C@@H]1CN(C)C(=O)c2cc(NC(C)=O)ccc2OC[C@H](C)N(Cc2nccs2)C[C@H]1C 10.1%, CO[C@H]1CN(C)C(=O)c2cc(NC(C)=O)ccc2OC[C@H](C)N(CC2CCCCC2)C[C@H]1C 16.4%, C[C@@H]1CN([C@H](C)CO)S(=O)(=O)c2ccc(C#CC3(O)CCCC3)cc2O[C@@H]1CN(C)C(=O)Nc1ccc(F)cc1 21.5%, O=C(C[C@@H]1C=C[C@@H](NC(=O)Cc2cccnc2)[C@H](CO)O1)Nc1ccccc1 -12.6%, COc1ccccc1S(=O)(=O)N[C@@H]1C=C[C@H](CC(=O)N2CCCCC2)O[C@H]1CO -12.3% [at 8 µM], O=C(C[C@@H]1C[C@H]2c3cc(NC(=O)Nc4ccccc4)ccc3O[C@H]2[C@@H](CO)O1)NC1CCCC1 -18%, Cc1ccc(-c2ccc3c(c2)O[C@H](CN(C)Cc2cccnc2)[C@H](C)CN([C@@H](C)CO)S3(=O)=O)cc1 32.9%, CC(=O)N(C)C[C@@H]1Oc2ncc(C#Cc3ccc(F)cc3)cc2C(=O)N([C@H](C)CO)C[C@H]1C 21.7%, CO[C@H]1CN(C)C(=O)c2ccc(NC(=O)Nc3cccc(Cl)c3)cc2OC[C@@H](C)NC[C@@H]1C 37.7%, CO[C@H]1CN(C)C(=O)c2ccc(NC(=O)Nc3cccc(Cl)c3)cc2OC[C@H](C)NC[C@@H]1C -12.1% [at 8 µM], C[C@@H]1CN([C@H](C)CO)C(=O)c2cc(NC(=O)CCCN(C)C)ccc2O[C@@H](C)CCCCO[C@@H]1CN(C)Cc1ccc(C(F)(F)F)cc1 6.03% [at 35 µM], C[C@@H]1CN([C@H](C)CO)C(=O)c2cc(NC(=O)Nc3cccc4ccccc34)ccc2O[C@@H](C)CCCCO[C@H]1CN(C)C(=O)c1ccccc1 24.4%, CO[C@@H]1CN(C)C(=O)c2ccc(NC(C)=O)cc2OC[C@@H](C)N(C(=O)CN(C)C)C[C@H]1C -8.17%, CCCC(=O)Nc1ccc2c(c1)C(=O)N(C)C[C@@H](OC)[C@@H](C)CN(Cc1ccc(F)cc1)[C@H](C)CO2 20.9%, COc1ccc(-c2cnc3c(c2)C(=O)N([C@H](C)CO)C[C@H](C)[C@@H](CN(C)Cc2ccc(C(=O)O)cc2)O3)cc1 -17.6% [at 2.1 µM], CO[C@H]1CN(C)C(=O)c2cc(NC(=O)c3nc4ccccc4s3)ccc2OC[C@H](C)N(Cc2ccncc2)C[C@@H]1C 20%, CCC(=O)N1C[C@@H](C)[C@@H](OC)CN(C)C(=O)c2ccc(NC(=O)Nc3ccccc3)cc2OC[C@H]1C -13.3% [at 1.95 µM], COCC(=O)N(C)C[C@H]1Oc2cc(C#Cc3ccccc3)ccc2S(=O)(=O)N([C@H](C)CO)C[C@H]1C 35.4%, CCS(=O)(=O)Nc1ccc2c(c1)C(=O)N(C)C[C@@H](OC)[C@@H](C)CN(CC1CCCC1)[C@@H](C)CO2 -10.9% [at 0.5 µM], Cc1ccc(-c2ccc3c(c2)O[C@@H](CN(C)Cc2cccnc2)[C@@H](C)CN([C@H](C)CO)S3(=O)=O)cc1 26.8%, CN1CCN(C(=O)C[C@@H]2C[C@@H]3c4cc(NC(=O)Cc5ccncc5)ccc4O[C@@H]3[C@H](CO)O2)CC1 13.2%, O=C(N[C@@H]1C=C[C@@H](CC(=O)N2CCOCC2)O[C@@H]1CO)c1cccc(F)c1 -15.3% [at 1.95 µM], C[C@H](CO)N1C[C@H](C)[C@H](CN(C)C(=O)Nc2ccc(F)cc2)Oc2ncc(-c3cc4ccccc4o3)cc2C1=O 26.1%, COc1ccccc1S(=O)(=O)N[C@H]1C=C[C@@H](CC(=O)N2CCCCC2)O[C@H]1CO -12.3%, COc1ccc(CNC(=O)C[C@H]2C[C@@H]3c4cc(NC(=O)NC5CCCC5)ccc4O[C@@H]3[C@@H](CO)O2)cc1 -9.75%, CO[C@@H]1CN(C)C(=O)c2ccc(NC(=O)C3CCCC3)cc2OC[C@@H](C)NC[C@@H]1C -1.17% [at 1.95 µM], CO[C@H]1CN(C)C(=O)c2ccc(NC(=O)C3CCCCC3)cc2OC[C@H](C)N(Cc2nccs2)C[C@H]1C 21.8% [at 8 µM], C[C@@H]1CN([C@H](C)CO)C(=O)c2ccccc2-c2ccccc2CO[C@H]1CN(C)S(=O)(=O)c1ccsc1 29%, C[C@@H]1CN([C@H](C)CO)C(=O)Cc2cc(NS(C)(=O)=O)ccc2O[C@H]1CN(C)Cc1ccccc1 15.9%, COc1ccc(-c2ccc([C@H]3[C@H](C#N)N(C(=O)NC4CCCC4)[C@H]3CO)cc2)cc1 36.8% [at 9 µM], CO[C@H]1CN(C)C(=O)c2cc(NC(=O)c3cccc(F)c3)ccc2OC[C@H](C)N(C(C)=O)C[C@H]1C -6.58%, Cc1nn(C)cc1NC(=O)C[C@@H]1CC[C@@H]2[C@@H](COc3ccc(NC(=O)Nc4cccc(Cl)c4)cc3C(=O)N2C)O1 10.1%, Cc1ccccc1-c1ccc2c(c1)O[C@H](CN(C)Cc1ccncc1)[C@@H](C)CN([C@H](C)CO)S2(=O)=O 13.6%, CCC(=O)Nc1ccc2c(c1)OC[C@H](C)N(CC1CCCCC1)C[C@H](C)[C@@H](OC)CN(C)C2=O 33.6%, COCC(=O)Nc1ccc2c(c1)OC[C@@H](C)N(Cc1ccccc1F)C[C@@H](C)[C@@H](OC)CN(C)C2=O -4.19%, C[C@@H]1CN([C@H](C)CO)C(=O)c2ccccc2-c2ccccc2CO[C@@H]1CN(C)C(=O)CCN(C)C -7.59% [at 2.1 µM], C[C@H]1CN([C@@H](C)CO)C(=O)Cc2cc(NS(=O)(=O)c3ccccc3)ccc2O[C@@H]1CN(C)Cc1ccc(Cl)c(Cl)c1 49.4%, C[C@@H]1CN([C@H](C)CO)C(=O)Cc2cc(NS(=O)(=O)c3ccccc3)ccc2O[C@@H]1CN(C)Cc1ccc(Cl)c(Cl)c1 30.5% [at 35 µM], C[C@@H]1CN([C@@H](C)CO)C(=O)Cc2cc(NS(C)(=O)=O)ccc2O[C@H]1CN(C)CC1CCCCC1 14.3%, Cc1ccc(S(=O)(=O)Nc2ccc3c(c2)C(=O)N([C@@H](C)CO)C[C@H](C)[C@@H](CN(C)Cc2ccc(C(F)(F)F)cc2)OCCCC[C@@H](C)O3)cc1 32.7% [at 8 µM], Cc1ccc(S(=O)(=O)Nc2ccc3c(c2)C(=O)N([C@@H](C)CO)C[C@@H](C)[C@H](CN(C)C)OCCCC[C@H](C)O3)cc1 -4% [at 8 µM], COc1ccc(S(=O)(=O)Nc2ccc3c(c2)CC(=O)N([C@@H](C)CO)C[C@H](C)[C@@H](CN(C)CC2CCCCC2)O3)cc1 52.7%, C[C@@H]1CCCCO[C@H](CN(C)Cc2ccc(C(F)(F)F)cc2)[C@@H](C)CN([C@@H](C)CO)C(=O)c2cc(NS(=O)(=O)c3ccc(Cl)cc3)ccc2O1 24% [at 8 µM], C[C@H](CO)N1C[C@H](C)[C@H](CN(C)CC2CCCCC2)OCCCC[C@H](C)Oc2ccc(NS(=O)(=O)c3ccc(Cl)cc3)cc2C1=O 23% [at 8 µM], O=C(C[C@H]1C[C@@H]2c3cc(NC(=O)C4CCC4)ccc3O[C@@H]2[C@@H](CO)O1)NCc1ccc2c(c1)OCO2 -8.66% [at 0.5 µM], COc1ccccc1NC(=O)N[C@@H]1CC[C@@H](CC(=O)N2CCC(Cc3ccccc3)CC2)O[C@@H]1CO -7.56%, CCS(=O)(=O)Nc1ccc2c(c1)C(=O)N(C)C[C@@H](OC)[C@H](C)CN(C(C)=O)[C@@H](C)CO2 -11.1%, C[C@@H]1CCCCO[C@H](CN(C)Cc2ccc(C(=O)O)cc2)[C@H](C)CN([C@H](C)CO)C(=O)c2cc(NC(=O)Nc3ccc4c(c3)OCO4)ccc2O1 -16.4%, C[C@@H]1CN([C@@H](C)CO)S(=O)(=O)c2ccc(C3=CCCCC3)cc2O[C@@H]1CN(C)Cc1cccnc1 23.6%, O=C(Nc1cc(F)ccc1F)N[C@@H]1CC[C@@H](CC(=O)N2CCc3ccccc3C2)O[C@H]1CO 14.6%, CNC[C@@H]1Oc2cc(C#CCOC)ccc2S(=O)(=O)N([C@@H](C)CO)C[C@H]1C -11.1% [at 8 µM], O=C(N[C@H]1C=C[C@H](CC(=O)N2CCc3ccccc3C2)O[C@H]1CO)C1CC1 -8.59%, C[C@H]1CN([C@@H](C)CO)S(=O)(=O)c2ccc(C#CC3CCCC3)cc2O[C@H]1CN(C)Cc1cccnc1 23.6%, O=C(C[C@@H]1C[C@@H]2c3cc(NC(=O)C4CCC4)ccc3O[C@@H]2[C@H](CO)O1)NCc1cc(F)ccc1F 4.63%, Cc1ccc(-c2ccc3c(c2)O[C@@H](CN(C)Cc2ccncc2)[C@@H](C)CN([C@H](C)CO)S3(=O)=O)cc1 -8.83% [at 8 µM], C[C@H](CO)N1C[C@H](C)[C@H](CN(C)Cc2ccncc2)Oc2cc(C3=CCCCC3)ccc2S1(=O)=O 33%, C[C@H]1CN([C@@H](C)CO)C(=O)c2ccccc2-c2ccccc2CO[C@H]1CN(C)Cc1cccc(O)c1 7.55%
